Key:
[1] = inhibitors of PAF-induced NFkB signaling in CF airway cells, dose response, cell-based, uHTS hits, panel, cytotoxicity readout (AID 624344); conditions: CF bronchial epithelial cells, PAF-induced NFkB reporter inhibition, with PAF, run 1; at 79 µM (top of the series) unless noted
[2] = as above; conditions: CF bronchial epithelial cells, PAF-induced NFkB reporter inhibition, with PAF, run 2; at 79 µM (top of the series) unless noted

Structure (SMILES) | inhibition [1] [%] | inhibition [2] [%]
CCN(CC(=O)Nc1ccc(OC)cc1)C(=O)c1cc(-c2cccs2)nn1-c1ccccc1 | 99.6 | 98.4
CC(=O)Oc1ccc(N(C(C)=O)S(=O)(=O)c2cccs2)c2ccccc12 | 92.7 | 62.6
CC1=C(C(=O)OCc2ccc3c(c2)OCO3)C(c2ccc(O)c([N+](=O)[O-])c2)NC(=O)N1 (stereo not given) | 94.5 | 89
CN(C)c1ccc(-c2nn3c(-c4ccccc4Cl)nnc3s2)cc1 | 102 | 65.9
CC(C)(C)S(=O)N1Cc2cc(C(=O)NCC(F)(F)F)nc(-c3cccc(-c4cccc(F)c4)c3)c2[C@@H]1CCO (stereo not given in full) | 110 | 103
NC(N)=NN=C(c1ccc(F)cc1)c1ccc(C(F)(F)F)cc1 | 108 | 117
Cc1nc(N)c(C#N)c(-c2cccnc2)c1-c1ccccc1 | 93.9 | 80
O=C1NCCc2c1[nH]c1c(Cl)ccc(Cl)c21 | 101 | 113
Cc1cnc(NC(=O)CCCc2nc3ccccc3s2)s1 | 101 | 114
O=C1CC(=O)OC(c2ccc([N+](=O)[O-])cc2)O1 | 101 | 94.3
CS(=O)(=O)c1ccc2nc(NC(=O)Nc3cccc(Cl)c3)sc2c1 | 79.3 | 83.9
O=[N+]([O-])c1ccc(Oc2ccc(F)cc2)c2ccncc12 | 99.2 | 97.3
CCOC(=O)c1c(C)cc2c(CO)n[nH]c(=O)c2c1C | 104 | 95.8
CCN1CCN(Cc2ccc(NC(=O)c3ccc(C)c(NC(=O)c4ccc5n[nH]nc5c4)c3)cc2C(F)(F)F)CC1 | 101 | 111
Cc1cccc(C(=O)N[C@H](C(=O)Nc2nc3ccccc3[nH]2)C(C)C)c1 | 101 | 70.1
Cc1ccc(-n2nnnc2Sc2ccc(S(=O)(=O)NCCN(C)C)cc2[N+](=O)[O-])cc1 | 104 | 114
COc1ccc(-n2nc(C(=O)NCC(=O)Nc3cc(OC)c(OC)c(OC)c3)c3ccccc3c2=O)cc1Cl | 96.2 | 95.1
CCOC(=O)c1c(C)[nH]c(C(=O)N/N=C/c2ccc(Br)cc2)c1C | 89.5 | 83.1
Cc1ccc(CNc2ncnc3ccc(-c4ccc(CO)o4)cc23)o1 | 101 | 99.1
C[C@@H]1CC=C[C@H]2[C@H]1C(=O)N(Cc1ccccc1)[C@H]2c1ccc2ccccc2c1Br | 110 | 93.6
CC(=O)Oc1ccc(N(C(C)=O)S(=O)(=O)c2ccc(Cl)cc2)c2ccccc12 | 99.9 | 108
COc1ccc([C@]2(C(C)C)ON(c3ccccc3C(F)(F)F)C2=O)cc1 | 103 | 91.5
CCOc1ccccc1NC(=S)Nc1ccc2cn[nH]c2c1 | 104 | 114
CC(=O)c1ccc(-n2c(C)c(C(C)=O)c3cc(O)ccc32)cc1 | 56.2 | 74.6
CCCCCCCCCc1nc2sc3c(c2c(=O)n1NC(=O)c1ccc([N+](=O)[O-])cc1)CC(C)(C)OC3 | 80.5 | 115
O=[N+]([O-])c1cc([N+](=O)[O-])c2oc(-c3ccccc3)c(Br)c2c1O | 112 | 107
Brc1cccc(CSc2nnc(-c3ccncc3)o2)c1 | 105 | 99
C[C@]12CCC(O)CC1CCC1C2CC[C@]2(C)C(c3cc(C(F)(F)F)n[nH]3)CCC12 (stereo not given in full) | 121 | 99.6
COc1ccc(COC(=O)C2=C(C)NC(=O)NC2c2ccc(OC)cc2)cc1 (stereo not given) | 76.8 | 78
O=c1[nH]c(C2CCN(S(=O)(=O)c3ccc4c(c3)OCCO4)CC2)nc2c1nnn2Cc1c(F)cccc1Cl | 93 | 101
